In publication PMC8384837, “Expanding the binding specificity for RNA recognition by a PUF domain” one finds binding signal data, which are given here for eleven sequences.

Common to all, as to assay: yeast three-hybrid, YBZ-1, SC-Leu-His + 0.5 mM 3-AT, 4 days
What all share (conditions): tags: N-Gal4 AD-HA kept; label: inside an RPR1-promoter hybrid RNA with tandem MS2 sites; ssRNA

One assay concerns the target PUM1 PUF domain R4-RMG (Homo sapiens, UniProt Q14671 828-1176, N971R;H972M;Q975G). The method, boiled down: (§1)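 Each repeat of the Pumilio-1 PUF domain was randomized at its three base-contacting residues, and these libraries were co-expressed from a centromeric plasmid with matching RNA elements in strain YBZ-1. After four days on SC-Leu (input) or SC-Leu-His + 0.5 mM 3-AT (selection), the repeat regions were PCR-amplified and Illumina-sequenced. The interaction score compares variant frequency between input and selection as a log change, computed in log2 with a pseudocount of 1 for absent variants.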

The target in a further assay is PUM1 PUF domain R4-WSW (Homo sapiens, UniProt Q14671 828-1176, N971W;H972S;Q975W). The method, boiled down:
as §1

The target in the next assay is PUM1 PUF domain R3-SRA (Homo sapiens, UniProt Q14671 828-1176, C935S;Q939A). The method, boiled down:
as §1

The next assay has as its target PUM1 PUF domain R3-VRM (Homo sapiens, UniProt Q14671 828-1176, C935V;Q939M). An outline of the steps: as §1
A further assay has as its target PUM1 PUF domain R8-TWR (Homo sapiens, UniProt Q14671 828-1176, N1122T;Y1123W;Q1126R). The method, boiled down: as §1
A further assay addresses PUM1 PUF domain R5-DYG (Homo sapiens, UniProt Q14671 828-1176, C1007D;R1008Y;Q1011G). The method, boiled down:
as §1

The target of a further assay is PUM1 PUF domain R3-VRC (Homo sapiens, UniProt Q14671 828-1176, C935V;Q939C). The method, boiled down:
as §1

The next assay has as its target T1, PUM1 PUF domain R6-KFG (Homo sapiens, UniProt Q14671 828-1176, N1043K;Y1044F;Q1047G).
T1 sequence: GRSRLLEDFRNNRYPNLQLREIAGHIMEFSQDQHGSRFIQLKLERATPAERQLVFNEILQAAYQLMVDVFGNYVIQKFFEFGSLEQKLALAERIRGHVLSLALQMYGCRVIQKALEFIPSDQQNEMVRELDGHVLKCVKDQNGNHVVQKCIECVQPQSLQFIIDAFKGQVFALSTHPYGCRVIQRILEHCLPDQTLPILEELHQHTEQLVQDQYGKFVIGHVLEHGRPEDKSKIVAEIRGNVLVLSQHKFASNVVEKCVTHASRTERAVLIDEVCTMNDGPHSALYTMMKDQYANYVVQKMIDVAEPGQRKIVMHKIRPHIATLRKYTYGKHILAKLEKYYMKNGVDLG
An outline of the steps:
as §1

In another assay the target is PUM1 PUF domain R3-IRC (Homo sapiens, UniProt Q14671 828-1176, C935I;Q939C). The method, boiled down:
as §1

A further assay has as its target PUM1 PUF domain R4-GPC (Homo sapiens, UniProt Q14671 828-1176, N971G;H972P;Q975C). An outline of the steps:
as §1

In another assay the target is PUM1 PUF domain R4-YFG (Homo sapiens, UniProt Q14671 828-1176, N971Y;H972F;Q975G). The method, boiled down:
as §1

The target in another assay is PUM1 PUF domain R3-FWS (Homo sapiens, UniProt Q14671 828-1176, C935F;R936W;Q939S). The method, boiled down: as §1
For the next assay, the target named is PUM1 PUF domain R4-MNV (Homo sapiens, UniProt Q14671 828-1176, N971M;H972N;Q975V). The method, boiled down: as §1
The next assay has as its target PUM1 PUF domain R5-RKE (Homo sapiens, UniProt Q14671 828-1176, C1007R;R1008K;Q1011E). The method, boiled down:
as §1

The target of a further assay is PUM1 PUF domain R5-SDE (Homo sapiens, UniProt Q14671 828-1176, C1007S;R1008D;Q1011E). An outline of the steps: as §1
The next assay concerns the target PUM1 PUF domain R3-MRI (Homo sapiens, UniProt Q14671 828-1176, C935M;Q939I). The method, boiled down:
as §1

The target in another assay is PUM1 PUF domain R5-PYF (Homo sapiens, UniProt Q14671 828-1176, C1007P;R1008Y;Q1011F). The method, boiled down:
as §1

Another assay has as its target PUM1 PUF domain R8-PWK (Homo sapiens, UniProt Q14671 828-1176, N1122P;Y1123W;Q1126K). The method, boiled down: as §1
The next assay deals with PUM1 PUF domain R1-NWR (Homo sapiens, UniProt Q14671 828-1176, S863N;R864W;Q867R). The method, boiled down: as §1
A further assay addresses PUM1 PUF domain R4-QHR (Homo sapiens, UniProt Q14671 828-1176, N971Q;Q975R). The method, boiled down: as §1

For the sequence “GGCUAGAACUAGUGGAUCCCCCGGCGCCCGGCGGCUCGAGCCCGGGUAAGUGUAAAUAGUCUGCAUGCCGCCGGGCGCCAUGCCUGCAGGUCGACUCUAGAAAACAUG”, the binding signal with PUM1 PUF domain R4-RMG was 2.77 log2 enrichment (interaction score); in the assay with PUM1 PUF domain R4-WSW it was 4.02 log2 enrichment (interaction score); in the assay with PUM1 PUF domain R3-SRA it was 3.83 log2 enrichment (interaction score); in the assay with PUM1 PUF domain R3-VRM, 3.67 log2 enrichment (interaction score); with PUM1 PUF domain R8-TWR, 4.94 log2 enrichment (interaction score); with PUM1 PUF domain R5-DYG, 3.86 log2 enrichment (interaction score). Further, the binding signal with PUM1 PUF domain R3-VRC was 3.72 log2 enrichment (interaction score); with PUM1 PUF domain R6-KFG, 3.39 log2 enrichment (interaction score); in the assay with PUM1 PUF domain R3-IRC, 2.81 log2 enrichment (interaction score); with PUM1 PUF domain R4-GPC, 4.57 log2 enrichment (interaction score); with PUM1 PUF domain R4-YFG it was 2.07 log2 enrichment (interaction score); with PUM1 PUF domain R3-FWS, 3.07 log2 enrichment (interaction score).
In the case of “GGCUAGAACUAGUGGAUCCCCCGGCGCCCGGCGGCUCGAGCCCGGGUAAGUGUAUAUAGUCUGCAUGCCGCCGGGCGCCAUGCCUGCAGGUCGACUCUAGAAAACAUG”, the binding signal in the assay with PUM1 PUF domain R4-WSW was 3.38 log2 enrichment (interaction score); with PUM1 PUF domain R4-MNV it was 3.98 log2 enrichment (interaction score); with PUM1 PUF domain R4-GPC, 2.93 log2 enrichment (interaction score); in the assay with PUM1 PUF domain R4-YFG it was 3.63 log2 enrichment (interaction score).
Turning to “GGCUAGAACUAGUGGAUCCCCCGGCGCCCGGCGGCUCGAGCCCGGGUAAGUGUCAAUAGUCUGCAUGCCGCCGGGCGCCAUGCCUGCAGGUCGACUCUAGAAAACAUG”, the binding signal is 3.39 log2 enrichment (interaction score) with PUM1 PUF domain R5-RKE and 3.79 log2 enrichment (interaction score) with PUM1 PUF domain R5-DYG.
“GGCUAGAACUAGUGGAUCCCCCGGCGCCCGGCGGCUCGAGCCCGGGUAAGUGUGAAUAGUCUGCAUGCCGCCGGGCGCCAUGCCUGCAGGUCGACUCUAGAAAACAUG”: the binding signal in the assay with PUM1 PUF domain R5-SDE is 2.31 log2 enrichment (interaction score).
Consider “GGCUAGAACUAGUGGAUCCCCCGGCGCCCGGCGGCUCGAGCCCGGGUAAGUGUAAGUAGUCUGCAUGCCGCCGGGCGCCAUGCCUGCAGGUCGACUCUAGAAAACAUG”, for which the binding signal with PUM1 PUF domain R3-SRA was 3.65 log2 enrichment (interaction score); with PUM1 PUF domain R3-VRM, 1.15 log2 enrichment (interaction score); with PUM1 PUF domain R3-MRI, 5.12 log2 enrichment (interaction score); with PUM1 PUF domain R3-VRC it was 0.33 log2 enrichment (interaction score); in the assay with PUM1 PUF domain R3-FWS, 7.37 log2 enrichment (interaction score).
Consider “GGCUAGAACUAGUGGAUCCCCCGGCGCCCGGCGGCUCGAGCCCGGGUAAGUGUUAAUAGUCUGCAUGCCGCCGGGCGCCAUGCCUGCAGGUCGACUCUAGAAAACAUG”, for which the binding signal with PUM1 PUF domain R5-PYF was 2.41 log2 enrichment (interaction score); in the assay with PUM1 PUF domain R5-RKE it was 3.74 log2 enrichment (interaction score).
With “GGCUAGAACUAGUGGAUCCCCCGGCGCCCGGCGGCUCGAGCCCGGGUAAGCGUAAAUAGUCUGCAUGCCGCCGGGCGCCAUGCCUGCAGGUCGACUCUAGAAAACAUG”, the binding signal in the assay with PUM1 PUF domain R8-TWR was 5.17 log2 enrichment (interaction score); with PUM1 PUF domain R8-PWK, 5.71 log2 enrichment (interaction score).
Turning to “GGCUAGAACUAGUGGAUCCCCCGGCGCCCGGCGGCUCGAGCCCGGGUAAGUGUAAAUUGUCUGCAUGCCGCCGGGCGCCAUGCCUGCAGGUCGACUCUAGAAAACAUG”, the binding signal with PUM1 PUF domain R1-NWR was 4.99 log2 enrichment (interaction score).
With “GGCUAGAACUAGUGGAUCCCCCGGCGCCCGGCGGCUCGAGCCCGGGUAAGUGUAAUUAGUCUGCAUGCCGCCGGGCGCCAUGCCUGCAGGUCGACUCUAGAAAACAUG”, the binding signal with PUM1 PUF domain R3-SRA is 0.68 log2 enrichment (interaction score); with PUM1 PUF domain R3-VRM, 1.73 log2 enrichment (interaction score); in the assay with PUM1 PUF domain R3-MRI it was 1.25 log2 enrichment (interaction score); in the assay with PUM1 PUF domain R3-FWS it was 2.99 log2 enrichment (interaction score).
As for “GGCUAGAACUAGUGGAUCCCCCGGCGCCCGGCGGCUCGAGCCCGGGUAAGUGUACAUAGUCUGCAUGCCGCCGGGCGCCAUGCCUGCAGGUCGACUCUAGAAAACAUG”, the binding signal in the assay with PUM1 PUF domain R4-QHR was 2.26 log2 enrichment (interaction score); in the assay with PUM1 PUF domain R4-WSW, 2.13 log2 enrichment (interaction score); with PUM1 PUF domain R4-MNV, 0.87 log2 enrichment (interaction score); with PUM1 PUF domain R4-GPC, 1.58 log2 enrichment (interaction score).
“GGCUAGAACUAGUGGAUCCCCCGGCGCCCGGCGGCUCGAGCCCGGGUAAGUGUAAAUCGUCUGCAUGCCGCCGGGCGCCAUGCCUGCAGGUCGACUCUAGAAAACAUG”: the binding signal with PUM1 PUF domain R1-NWR is 6.94 log2 enrichment (interaction score).
